# Assay results reported in the supplement of paper PMC9135407.
# Counter-ions that a name gives are not always drawn. In all, about 5,800 compounds went through this assay and about 620 (11%) showed activity. The full list was thinned out, with actives kept by preference. Values without a mark were called inactive.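 The calls were made as follows: active = score above a cut-off or among the top three wells of a plate; in these data no inactive exceeds 0.85.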
# Test system: primary human hepatic stellate cells (donor 1)
# Test: scaled lipid accumulation score (0 = DMSO-like, 1 = nortriptyline-like); higher = stronger HSC inactivation (lipid re-accumulation), active = hit call of the paper
# Conditions: 48 h
# [1] = library stock concentration: 3.33 mM
# [2] = library stock concentration: 10 mM
# [3] = library stock concentration: 1 mM
# [4] = library stock concentration: 80 uM
# [5] = library stock concentration: 400 uM
# [6] = library stock concentration: 2 mM
smiles,measurement,setting,value
CN[C@@H]1C[C@H]2O[C@@](C)([C@@H]1OC)n1c3ccccc3c3c4c(c5c6ccccc6n2c5c31)C(=O)N[C@H]4O,scaled lipid accumulation score,[1],1.21 (active)
Cc1ncc(COP(=O)([O-])[O-])c(CN(CCN(CC(=O)O)Cc2c(COP(=O)([O-])O)cnc(C)c2O)CC(=O)O)c1O.[Mn].[Na+].[Na+].[Na+],scaled lipid accumulation score,[2],0.072
CC(C)CCCCCCC/C=C\C(=O)O [cis-.DELTA.2-11-methyl-Dodecenoic Acid],scaled lipid accumulation score,[3],0.068
CCOc1ccc(Nc2nc(-c3c(C)nc4ccccn34)cs2)cc1,scaled lipid accumulation score,[2],0.446
CCCCC[C@H](O)/C=C/[C@H]1[C@H](O)CC(=O)[C@@H]1CC(=O)CCCCC(=O)O [6-keto Prostaglandin E1],scaled lipid accumulation score,[3],≤ 0
O=C(NC1CC1)c1cccc(-c2ccc3c(NC(=O)C4CC4)n[nH]c3c2)c1,scaled lipid accumulation score,[4],≤ 0
same,scaled lipid accumulation score,[5],≤ 0
same,scaled lipid accumulation score,[6],≤ 0
same,scaled lipid accumulation score,[2],≤ 0
C[C@H](Nc1ncnc2nc[nH]c12)c1cc2cccc(Cl)c2c(=O)n1-c1ccccc1,scaled lipid accumulation score,[1],≤ 0
same,scaled lipid accumulation score,[2],≤ -0.001
CCN(CC)CCNC(=O)c1ccc(NC(C)=O)cc1 [Acecainide hydrochloride],scaled lipid accumulation score,library stock concentration: 6.4 mM,≤ 0
CCN(CC)CCNC(=O)c1ccc(NC(C)=O)cc1 [N-Acetylprocainamide hydrochloride],scaled lipid accumulation score,[2],≤ 0
CCCCN(Cc1ccc(C(=O)NO)cc1)C(=O)Nc1ccccc1 [Nexturastat A],scaled lipid accumulation score,[1],≤ -0.009
same,scaled lipid accumulation score,[2],0.176
CCN(CC)Cc1ccc2cc(COC(=O)Nc3ccc(C(=O)NO)cc3)ccc2c1.Cl.O [Givinostat (ITF2357)],scaled lipid accumulation score,[1],0.903 (active)
same,scaled lipid accumulation score,[2],0.897 (active)
COc1ccc(S(=O)(=O)N2c3ccc(Cl)cc3[C@](O)(c3ccccc3Cl)[C@@H]2C(=O)N2CCC[C@H]2C(N)=O)cc1OC,scaled lipid accumulation score,[2],0.02
O=C(O)c1cc(=O)c2cccc(O)c2[nH]1 [Xanthurenic acid],scaled lipid accumulation score,[2],≤ 0
O=C(Nc1cc2cc[nH]c2cn1)c1ccccc1,scaled lipid accumulation score,[1],≤ -0.009
same,scaled lipid accumulation score,[2],≤ 0
COC(=O)N1CCN(Cc2cccc(NC(=O)Nc3ccc(C)nc3)c2F)CC1,scaled lipid accumulation score,[1],≤ 0
same,scaled lipid accumulation score,[2],0.038
Cc1ccc(C(=O)Nc2ccc(CN3CCN(C)CC3)c(C(F)(F)F)c2)cc1C#Cc1cnc2cccnn12 [listing 1 of 3 here],scaled lipid accumulation score,[5],0.949 (active)
same,scaled lipid accumulation score,[6],1.1 (active)
same,scaled lipid accumulation score,[2],1.14 (active)
Cc1ccc(C(=O)Nc2ccc(CN3CCN(C)CC3)c(C(F)(F)F)c2)cc1C#Cc1cnc2[nH]ncc2c1,scaled lipid accumulation score,[1],0.479
same,scaled lipid accumulation score,[2],0.258
Cc1ccc(C(=O)Nc2ccc(CN3CCN(C)CC3)c(C(F)(F)F)c2)cc1C#Cc1cnc2cccnn12 [listing 2 of 3 here],scaled lipid accumulation score,[1],1.06 (active)
CCN1CCN(Cc2ccc(NC(=O)c3ccc(C)c(/C=C/c4cnc5[nH]ccc5c4OC)c3)cc2C(F)(F)F)CC1,scaled lipid accumulation score,[6],0.888 (active)
same,scaled lipid accumulation score,[2],1.11 (active)
CCN1CCN(Cc2ccc(NC(=O)c3ccc(C)c(Oc4ccnc5[nH]ccc45)c3)cc2C(F)(F)F)CC1,scaled lipid accumulation score,[4],0.069
same,scaled lipid accumulation score,[5],0.308
same,scaled lipid accumulation score,[6],0.809
same,scaled lipid accumulation score,[2],0.792
Cc1ccc(C(=O)Nc2ccc(CN3CCN(C)CC3)c(C(F)(F)F)c2)cc1C#Cc1cnc2cccnn12 [listing 3 of 3 here],scaled lipid accumulation score,[4],0.459
same,scaled lipid accumulation score,[2],0.533
CCN1CCN(Cc2ccc(Nc3ncc4c(n3)N(C)c3ccccc3C(=O)N4C)cc2C(F)(F)F)CC1,scaled lipid accumulation score,[4],0.012
same,scaled lipid accumulation score,[5],0.132
same,scaled lipid accumulation score,[6],0.243
same,scaled lipid accumulation score,[2],0.479
"CCCCC/C=C\C/C=C\CCCC/C=C\CCCC(=O)O [5(Z),11(Z),14(Z)-Eicosatrienoic Acid]",scaled lipid accumulation score,[3],≤ 0
CC(S)C(=O)NCC(=O)O (configuration not stated) [Tiopronin],scaled lipid accumulation score,[1],≤ 0
same,scaled lipid accumulation score,[2],≤ 0
CC(S)C(=O)NCC(=O)O (configuration not stated),scaled lipid accumulation score,[2],≤ 0
CCCCCCCC/C=C\CCCCCCCCCCCC(=O)O [13(Z)-Docosenoic Acid],scaled lipid accumulation score,[3],0.016
"CCC(CO)Nc1nc(NCc2ccccc2)c2ncn(C(C)C)c2n1 [Roscovitine, (S)-Isomer]",scaled lipid accumulation score,[1],≤ 0
